Sampled rows, rich in hits. Any-hit rate of the full collection: about 8%.
SW480 rerep – A quantitative high throughput screen for small molecules that induce DNA re-replication in SW480 colon adenocarcinoma cells; hit rate 1.8% among 340,000; AID 624297, 2012; Potency, µM (top dose mostly 46.1 µM), for the others: at the top dose re-replication activation, hits mostly activators; SW480 DNA re-replication, Hoechst DNA content imaging, 48 h; note: % of control where 0% means no effect; nearly all actives have a fitted effect of over 55% in size
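Hoechst fluorescence of nuclei (405 nm excitation, 500-530 nm emission) measured by plate-scanning imager after 48 hr compound exposure at 37 C; re-replication scored as increased number of nuclei with elevated intensity.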
MCF10A rerep – A quantitative high throughput screen for small molecules that induce DNA re-replication in MCF 10a normal breast cells; MCF 10A DNA re-replication, Hoechst nuclear intensity, 48 h; Potency, µM (series often up to 46.1 µM), for inactives: at the highest dose activity, positive = re-replication, actives largely listed as activators; hit rate 2.9% among 350,000; AID 624296, 2012; note: % of control where 0% means no effect; nearly all actives have a fitted effect of over 50% in size
HT1080 IDH1KD tx – qHTS for induction of synthetic lethality in tumor cells producing 2HG: qHTS for the HT-1080-IDH1KD cell line; hit rate 2% among 360,000; HT-1080 IDH1 knockdown viability, ATP luminescence, 48 h; Potency, µM (top dose mostly 46.1 µM), for the others: at the top dose activity, negative = toxicity, usual class: cytotoxic;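 note: 0% = DMSO wells and -100% = cell-free medium wells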
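Assay cells: HT-1080 with IDH1 knockdown, 750 per well, RPMI/5% FBS. Exposure: 48 h at 37 °C following 2 h pre-incubation. Read: CellTiter-Glo luminescence; fitted concentration-response, curve class assigned.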
HT1080-NT tox – qHTS for induction of synthetic lethality in tumor cells producing 2HG: qHTS for the HT-1080-NT fibrosarcoma cell line | Potency, µM (titrated, usually from 46.1 µM), without a hit: at the top dose activity, negative = less viability, usual class: cytotoxic | HT-1080-NT fibrosarcoma viability, CellTiter-Glo ATP luminescence, 48 h | hit rate 1.6% among 360,000;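 note: NT is the 2HG producing partner of a matched IDH1 knockdown line; 0% = DMSO-treated cells and -100% = media-only wells without cells; nearly all actives have a fitted effect of over 55% in size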
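Luminescent CellTiter-Glo readout after 48 hours of compound exposure at 37 degrees C defined viability of HT-1080-NT cells. Activity was normalized to DMSO wells and cell-free media wells; concentration-response curves were fitted and assigned curve classes.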
KB-V1 MDR tox – qHTS assay for MDR1-selective chemotherapeutics: Primary screen using the drug-selected MDR subline cells KB-V1; AID 1347076, 2019; hit rate 3.4% among 400,000; KB-V1 MDR cells viability, CellTiter-Glo, 72 h; Potency, µM (highest dose often 46.1 µM), most hits filed as cytotoxic; note: % is set by controls: 0 for no effect and ±100 for the full control effect; nearly all actives have a fitted effect of over 60% in size
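Cells of the MDR subline KB-V1 are plated, dosed with compound at multiple concentrations, and incubated 72 h at 37 degrees C; CellTiter-Glo is then added and luminescence read after 10 min.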
KB-3-1 tox – qHTS assay for MDR1-selective chemotherapeutics: Primary screen using the parental adenocarcinoma cell KB-3-1. KB-3-1 viability, CellTiter-Glo ATP luminescence, 72 h. Potency, µM (top dose mostly 46.1 µM), hits mostly cytotoxic. hit rate 1.4% among 400,000. AID 1347075, 2019; note: % is set by controls: 0 for no effect and ±100 for the full control effect; nearly all actives have a fitted effect of over 60% in size
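Cytotoxicity measured as CellTiter-Glo luminescence after 72 h at 37 C. Compound titrations were pinned onto drug-naive KB-3-1 parental adenocarcinoma cells grown in DMEM with 10% FBS, and normalized data fitted to concentration-response curves.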
The depositor's hits bear a star; i = inactive; ? = inconclusive; · = not tested or not shown; [ ] = remark or other dose. Calls come from the whole dose curve; as a rule, active = well fitted curve in the direction sought with a large enough effect; inconclusive = small, poorly fitted or top-dose-only effect, or another doubt; inactive = no such curve, though single readings can be large; an effect the other way counts as inactive or inconclusive. Potency is the fitted concentration of half-maximal effect.

SMILES | SW480 rerep | MCF10A rerep | HT1080 IDH1KD tx | HT1080-NT tox | KB-V1 MDR tox | KB-3-1 tox
O=c1[nH]c2cc(Br)cnc2nc1/C=C(\O)c1ccc(F)cc1 | 18.2% | 7.31µM* | -21.9% | 8.9% | i | i
O=C1C2=C(Nc3ccccc3SC2c2ccc(C(F)(F)F)cc2)c2ccccc21 (stereo unspecified) | · | · | · | · | 16.4µM* | ?
CCOC(=O)CSC1=C(C#N)C(c2ccc(Cl)cc2)CC(=O)N1 (stereo unspecified) | 8.6% | 1.6% | -4.8% | -10.5% | i | i
COc1cc(C)nc(NCc2ccccc2)n1 | -2.5% | -2.1% | -10.5% | 0.0% | i | i
CCCCc1c(-c2ccccc2Br)ncn1CCc1ccccc1OC | · | · | ? | ? | 14.6µM* | ?
O=C(O)CC1c2ccccc2S(=O)(=O)N1Cc1ccccc1 (stereo unspecified) | 3.8% | 0.9% | 5.5% | 22.4% | ? | i
COc1ccc(NC(=O)c2ccccc2SC)cc1 | 0.6% | -2.9% | 25.3% | 10.1% | i | i
COc1ccc(-c2csc(NC(=O)c3cc(C)on3)c2C#N)cc1OC | 3.4% | ? | ? | ? | 16.4µM* | i
COCc1ccc(CN2CCC(C(=O)Nc3cccc(-c4cscn4)c3)CC2)o1 | 2.1% | 26.9% | -0.5% | 3.2% | i | i
COCCNC(=O)c1ccccc1NC(=O)Cc1ccccc1 | 2.0% | 22.1% | 0.4% | 2.3% | i | i
O=C(N/N=C/c1cccc([N+](=O)[O-])c1)c1ccc(COc2ccccc2-c2ccccc2)cc1 | 1.2% | -5.3% | -1.6% | 4.4% | 16.4µM* | ?
Cc1c(C(=O)NCc2ccc3c(c2)OCO3)oc2ccc(Br)cc12 | -1.2% | ? | ? | ? | ? | ?
O=C(O)COc1ccccc1/C=C1\SC(=Nc2ccc(F)cc2)N(c2ccc(F)cc2)C1=O | ? | 6.51µM* | -20.8% | -21.7% | ? | i
O=C(NC(NC(=S)N1CCOCC1)C(Cl)(Cl)Cl)c1ccc(Cl)cc1 (stereo unspecified) | 5.0% | -0.3% | ? | -28.4% | 13µM* | i
COc1ccc(/C=N/NC(=O)c2nc(-c3ccccc3)n(-c3ccccc3)n2)c(O)c1 | ? | 7.31µM* | ? | ? | i | ?
CCOC(=O)N1CCN(C(=O)CNCc2cccs2)CC1 | -6.3% | -7.9% | 14.3% | 12.2% | i | i
CCOC(=O)CSC1=C(C#N)C(c2ccccc2OCC)C(C#N)C(=O)N1 (stereo unspecified) | 18.4µM* | ? | -8.6% | ? | i | i
CN1CCC(NCCC(c2ccc(F)cc2)c2ccc(Cl)cc2)CC1 (stereo unspecified) | ? | ? | 5.17µM* | 4.11µM* | ? | 16.4µM*
COC(=O)C1(C)NC(c2ccccc2C)C2C(=O)N(c3ccc(F)cc3)C(=O)C21 (stereo unspecified) | 11.4% | ? | 15.8% | 13.5% | i | i
COc1cc2c(cc1OC)C(C)N(C(=O)c1c(-c3ccccc3)noc1C)CC2 (stereo unspecified) | ? | 11.6µM* | 23.1µM* | ? | 20.6µM* | ?
S=C(NCCc1ccccc1)N1CCN(C23CC4CC(CC(C4)C2)C3)CC1 | ? | 5.8µM* | -1.1% | -3.4% | ? | i
CCCCCCC(=O)Nc1nc(C)c(-c2csc(Nc3ccc(Cl)cc3)n2)s1 | ? | ? | ? | 20.6µM* | i | ?
O=C(/C=C/c1cccc(Cl)c1)N1CCC(Cc2ccccc2)CC1 | 1.9% | ? | -17.2% | -8.0% | i | i
CCCOc1ccc(F)cc1-c1cc(C(=O)NCc2cc(OC)cc(OC)c2)[nH]n1 | · | · | -25.9% | -23.2% | i | i
CCn1ncc(C2=NOC(C(=O)Nc3cccc(C(C)=O)c3)C2)c1C (stereo unspecified) | -9.9% | -2.8% | -23.4% | 0.0% | 18.4µM* | ?
SMILES | SW480 rerep | MCF10A rerep | HT1080 IDH1KD tx | HT1080-NT tox | KB-V1 MDR tox | KB-3-1 tox
CC(=O)Nc1ccc(NC(=O)CCCN2C(=O)c3ccccc3C2=O)cc1 | 0.6% | -0.3% | 2.9% | 4.3% | i | i
CCN(CC)C(c1ccc(C)cc1)c1nnnn1C1CCCCC1 (stereo unspecified) | 9.0% | ? | 0.2% | 3.1% | 13µM* | ?
N#C/C(=C/c1ccc([N+](=O)[O-])cc1)C(=O)Nc1ccccc1O | 18.5% | 15.8% | 1.5% | -2.3% | ? | i
CC(C)(C)n1nnnc1C(c1cccnc1)N(Cc1ccccc1)Cc1cccs1 (stereo unspecified) | 26.5% | ? | ? | ? | 20.6µM* | ?
COc1ccc(C=NNC(=O)CCCCC(=O)NN=Cc2ccc(OC)cc2)cc1 | -16.2% | 10.1% | -2.2% | -1.9% | ? | i
COc1ccccc1N(C)S(=O)(=O)c1ccc(C)c(C(=O)NC(C)c2ccccn2)c1 (stereo unspecified) | 3.7% | 14.2% | -0.6% | -4.8% | 9.2µM* | i
Cc1c(/C=N/NC(=O)CNc2ccccc2)c2ccccn2c1C(=O)c1ccccc1 | -13.6% | ? | -27.7% | -15.3% | 3.66µM* | ?
COc1ccc(-c2nn(-c3ccccc3)cc2/C=N/NC(=S)NC(C)C)cc1OC | ? | -31.0% | -7.0% | 3.3% | ? | i
CCOc1ccc(N(Cc2ccc(OC)cc2)C(=O)c2ccco2)cc1 | 18.0% | 17.9% | ? | ? | ? | i
Cc1c(C(=O)NC(=S)Nc2ccc(NC(=O)c3cccs3)cc2)cccc1[N+](=O)[O-] | 0.4% | 0.3% | -10.7%[9.24 µM] | ? | ? | ?
O=C(Nc1cccc(S(=O)(=O)N2CCCCC2)c1)c1ccc([N+](=O)[O-])o1 | 6.51µM* | 16.4µM* | 5.17µM* | 10.3µM* | ? | ?
COc1cc2c3c(c1)C1(C(=O)N3C(C)(C)C=C2C)C(C#N)=C(N)Oc2cc(C)oc(=O)c21 (stereo unspecified) | -0.1% | 5.1% | -1.1% | -2.8% | i | i
O=C(CCl)N1CCN(S(=O)(=O)c2ccc3ccccc3c2)CC1 | ? | 14.6µM* | ? | ? | ? | ?
Cc1cccc(-n2ncc3c(N4CC(C)CC(C)C4)ncnc32)c1 (stereo unspecified) | -1.9% | 29.3% | 14.8% | 29.9% | i | i
CCCN(Cc1cccs1)C(=O)Nc1ccc(F)c(Cl)c1 | · | · | · | · | i | i

High-throughput results: PubChem BioAssay, National Center for Advancing Translational Sciences (NCATS)
